“And” between values parts separate entries of the source, which are not always exact repeats. Identical values can stand only once. Results filed as inconclusive are left out. Some structures have more than one record in an assay (separate samples or runs), and their calls can disagree. The source made the active and inactive calls. Unless noted, calls come from the whole dose curve; as a rule, active = well fitted curve in the direction sought with a large enough effect in the repeat runs; inconclusive = weak or mixed curves; inactive = no such curve, though single readings can be large; an effect the other way counts as inactive or inconclusive.
How the values were obtained:
[1] = qHTS assay to identify small molecule antagonists of the retinoid acid receptor (RAR) signaling pathway - cell viability counter screen (AID 1159551); note: nearly all actives have a fitted effect of over 35% in size; note: potency is the fitted concentration of half-maximal effect
Summary of the method: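 Retinol-stimulated (1 uM final) C3RL4 cells, compound 6 h, 37 C; readout CellTiter-Glo luminescence (ATP) after 30 min RT incubation.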

[2] = biological target: Luciferin 4-monooxygenase (Photinus pyralis) (UniProt P08659); assay: qHTS assay to identify small molecule inhibitors of firefly luciferase (AID 1224835); note: nearly all actives have a fitted effect of over 25% in size; note: potency is the fitted concentration of half-maximal effect
Summary of the method: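 Quantitative HTS format; KM concentrations of both substrates. Purified P. pyralis FLuc activity quantified from luminescence images.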

[3] = qHTS assay to identify small molecule agonists of the constitutive androstane receptor (CAR) signaling pathway - cell viability counter screen (AID 1224836); note: nearly all actives have a fitted effect of over 45% in size; note: potency is the fitted concentration of half-maximal effect
Summary of the method: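 Cell viability multiplexed with the CAR agonist screen: CellTiter-Fluor fluorescence after 23 hr at 37 C. HepG2-CYP2B6-hCAR cells got compounds at 15 concentrations with PK11195 at 0.75 uM final.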

[4] = qHTS assay to identify small molecule antagonists of the constitutive androstane receptor (CAR) signaling pathway - cell viability counter screen (AID 1224837); note: nearly all actives have a fitted effect of over 45% in size; note: potency is the fitted concentration of half-maximal effect
Summary of the method: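 Counter screen run in HepG2-CYP2B6-hCAR cells: 4 hr settle, compound titration (15 concentrations) with 50 nM CITCO, 23 hr at 37 C/5% CO2, CellTiter-Fluor fluorescence.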

[5] = biological target: Nuclear receptor subfamily 1 group I member 3 (Homo sapiens) (UniProt Q14994); assay: qHTS assay to identify small molecule agonists of the constitutive androstane receptor (CAR) signaling pathway (AID 1224839); note: nearly all actives have a fitted effect of over 15% in size; note: potency is the fitted concentration of half-maximal effect
Summary of the method: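 Luminescent ONE-Glo read-out after 24 hr, 37 C exposure of double-stable HepG2-CYP2B6-hCAR reporter cells to a 15-point compound series, in the presence of 0.75 uM PK11195 (final).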

[6] = qHTS assay to identify small molecule antagonists of the estrogen related receptor signaling pathway with the pleiotropic PPARgamma coactivator (PGC) from Tox21 10K library - cell viability counter screen (AID 1224840; active = well fitted cell-killing curve with a large enough effect in the repeat runs, not every such curve was filed as active; note: nearly all actives have a fitted effect of over 40% in size; note: potency is the fitted concentration of half-maximal effect)
Summary of the method: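 Following seeding of 2,000 PGC/ERR cells/well and 6 hours' incubation, test compounds were delivered in DMSO. The plates then sat 17.5 hours at 37 C before a fluorogenic live-cell protease reagent (CellTiter-Fluor) was read after 30 min.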

[7] = qHTS assay to identify small molecule agonists of the hypoxia (HIF-1) signaling pathway - cell viability counter screen (AID 1224844; calls by dose curve; note: nearly all actives have a fitted effect of over 50% in size; note: potency is the fitted concentration of half-maximal effect)
Summary of the method: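 Cells (HRE-bla ME-180, 2,000 per well) sat 5 hrs at 37C, got compound for 17 hrs, were read for CCF4-AM FRET, and were finally lysed with CellTiter-Glo for a 30 min room-temperature luminescence read.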

[8] = qHTS assay to identify small molecule antagonists of the estrogen related receptor (ERR) signaling pathway from Tox21 library - cell viability counter screen (AID 1224834); note: nearly all actives have a fitted effect of over 30% in size; note: potency is the fitted concentration of half-maximal effect
Summary of the method: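 After 17.5 h of compound exposure at 37 C, ERR cells are incubated with CellTiter-Fluor for 30 min and fluorescence intensity serves as the viability measure.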

[9] = biological target: Nuclear receptor subfamily 1 group I member 3 (Homo sapiens) (UniProt Q14994); assay: qHTS assay to identify small molecule antagonists of the constitutive androstane receptor (CAR) signaling pathway (AID 1224838);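 note: HepG2 cells stably expressing hCAR with CYP2B6 luciferase reporter stimulated by CITCO; nearly all actives have a fitted effect of over 40% in size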
Summary of the method: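 Cell line: HepG2 double-stable for hCAR and CYP2B6-2.2kb reporter. Agonist: CITCO, 50 nM final. Compounds: 15 concentrations, 24 h, 37 C. Detection: ONE-Glo luminescence.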

[10] = biological target: Thyrotropin receptor (Homo sapiens) (UniProt P16473); assay: qHTS assay to identify small molecule agonists of the thyroid stimulating hormone receptor (TSHR) signaling pathway (AID 1224843; calls by dose curve; note: nearly all actives have a fitted effect of over 45% in size; note: potency is the fitted concentration of half-maximal effect)
Summary of the method: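 Cell line HEK293 with TSHR; density 800/well. Exposure 30 min RT. Readout HTRF cAMP (cAMP-d2/anti-cAMP-cryptate), 1 h RT before reading.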

[11] = qHTS assay to identify small molecule agonists of the estrogen related receptor signaling pathway with the pleiotropic PPARgamma coactivator (PGC) from Tox21 10K library (AID 1224842); note: nearly all actives have a fitted effect of over 15% in size
Summary of the method: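 PGC/ERR reporter cells (NTP line) were seeded 2,000 per well, rested 6 h at 37 C/5% CO2, then pin-dosed with compounds in DMSO for 18 h at 37 C; luciferase read by One-Glo luminescence after 30 min at room temperature.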

[12] = qHTS assay to identify small molecule antagonists of the estrogen related receptor signaling pathway with the pleiotropic PPARgamma coactivator (PGC) from Tox21 10K library (AID 1224841; call rule not given here; note: actives are mostly falling curves and most rising ones were filed inactive; nearly all actives have a fitted effect of over 50% in size; note: potency is the fitted concentration of half-maximal effect)
Summary of the method: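 qHTS antagonist format: PGC/ERR cells, 2k/well, compound in DMSO by pin transfer after 6 h attachment, 18 h treatment at 37 C, One-Glo luminescence read at 30 min.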

[13] = qHTS assay to identify small molecule antagonists of the retinoic acid receptor (RAR) signaling pathway (AID 1159552; note: nearly all actives have a fitted effect of over 50% in size)
Summary of the method: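 Luminescent RARE reporter read-out in C3RL4 cells: 6 hr co-treatment at 37 C of test compounds with retinol at 1 uM final. Cells plated overnight beforehand; luciferase reagent incubated 30 min at room temperature before reading.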

[14] = qHTS assay to identify small molecule agonists of the retinoic acid receptor (RAR) signaling pathway (AID 1159553)
Summary of the method: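 Reporter readout comes from luciferase under RARE control in C3RL4 cells; compound exposure lasts 6 hr at 37 C in 5% CO2, and luminescence is recorded following a 30 min room-temperature incubation with reagent.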

Measured: Potency

Chain of Luciferin 4-monooxygenase (Photinus pyralis) (P08659 whole entry, looked up): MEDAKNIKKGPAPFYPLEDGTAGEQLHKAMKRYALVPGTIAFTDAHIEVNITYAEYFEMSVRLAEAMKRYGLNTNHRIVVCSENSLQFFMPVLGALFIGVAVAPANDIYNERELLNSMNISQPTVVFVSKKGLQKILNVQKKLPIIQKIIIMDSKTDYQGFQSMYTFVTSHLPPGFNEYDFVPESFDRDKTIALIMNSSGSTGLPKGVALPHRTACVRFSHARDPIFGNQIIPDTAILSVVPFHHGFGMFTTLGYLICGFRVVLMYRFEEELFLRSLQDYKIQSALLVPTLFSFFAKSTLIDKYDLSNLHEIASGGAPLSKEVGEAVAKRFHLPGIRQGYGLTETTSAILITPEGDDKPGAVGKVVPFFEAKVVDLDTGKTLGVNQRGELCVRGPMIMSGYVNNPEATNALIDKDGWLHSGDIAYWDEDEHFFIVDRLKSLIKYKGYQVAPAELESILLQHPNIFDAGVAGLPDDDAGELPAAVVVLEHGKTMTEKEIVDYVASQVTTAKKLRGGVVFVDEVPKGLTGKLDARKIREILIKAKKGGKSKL
Chain of Thyrotropin receptor (Homo sapiens) (P16473 whole entry, looked up): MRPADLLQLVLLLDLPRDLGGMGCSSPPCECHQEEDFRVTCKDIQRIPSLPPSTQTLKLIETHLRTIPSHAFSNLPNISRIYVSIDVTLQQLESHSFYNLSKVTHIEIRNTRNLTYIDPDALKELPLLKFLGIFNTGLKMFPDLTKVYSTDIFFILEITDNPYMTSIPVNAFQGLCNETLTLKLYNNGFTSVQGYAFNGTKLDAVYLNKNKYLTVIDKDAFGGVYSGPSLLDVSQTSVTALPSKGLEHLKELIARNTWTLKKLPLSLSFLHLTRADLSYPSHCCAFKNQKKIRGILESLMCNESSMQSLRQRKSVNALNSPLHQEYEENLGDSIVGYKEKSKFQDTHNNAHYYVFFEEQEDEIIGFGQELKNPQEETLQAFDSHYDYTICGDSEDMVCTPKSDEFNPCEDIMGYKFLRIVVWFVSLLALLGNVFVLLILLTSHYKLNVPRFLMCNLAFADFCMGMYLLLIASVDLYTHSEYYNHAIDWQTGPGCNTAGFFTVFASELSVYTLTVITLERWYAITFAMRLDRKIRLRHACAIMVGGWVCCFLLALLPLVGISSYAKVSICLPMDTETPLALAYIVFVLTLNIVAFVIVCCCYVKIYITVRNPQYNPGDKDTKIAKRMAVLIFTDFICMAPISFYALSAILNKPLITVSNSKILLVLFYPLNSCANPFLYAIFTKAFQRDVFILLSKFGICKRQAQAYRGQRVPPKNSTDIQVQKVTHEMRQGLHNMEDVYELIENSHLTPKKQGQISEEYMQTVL
Chain of Nuclear receptor subfamily 1 group I member 3 (Homo sapiens) (Q14994 whole entry, looked up): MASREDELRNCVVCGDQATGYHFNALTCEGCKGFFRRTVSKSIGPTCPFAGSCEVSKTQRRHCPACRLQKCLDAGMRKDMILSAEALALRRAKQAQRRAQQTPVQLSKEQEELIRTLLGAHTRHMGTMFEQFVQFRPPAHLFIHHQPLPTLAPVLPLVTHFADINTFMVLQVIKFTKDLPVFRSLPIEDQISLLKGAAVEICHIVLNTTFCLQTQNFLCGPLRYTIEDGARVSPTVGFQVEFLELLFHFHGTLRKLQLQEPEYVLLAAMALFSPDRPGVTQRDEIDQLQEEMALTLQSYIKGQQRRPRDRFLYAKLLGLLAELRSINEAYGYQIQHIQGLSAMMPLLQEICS

CC(C)[C@@H](C(=O)O[C@@H](C#N)c1cccc(Oc2ccccc2)c1)c1ccc(Cl)cc1
inactive: [1] | [2] | [3] | [4] | [6] | [7]
19.6 µM (active) and inactive: [5]

NC(=O)CF
not listed: [11] | [12] | [13] | [14]
inactive: all other assays above

CCCCCCCCCCCC[N+](C)(C)CCOc1ccccc1
48.6 µM (active) and inactive: [10]
active: [1] 61.1 µM | [8] 61.1 µM and 26.6 µM | [6] 61.1 µM and 29.8 µM
inactive: [2] | [9] | [5] | [11]
24.6 µM (active) and inactive: [7]

C[N+]1(CCF)[C@@H]2CC[C@H]1CC(OC(=O)C(O)(c1ccccc1)c1ccccc1)C2 (some centres undefined)
not listed: [9] | [11] | [12] | [13] | [14]
inactive: all other assays above

CCCCCCCCn1sccc1=O
active: [1] 68.7 µM and 64.1 µM | [8] 27.4 µM and 16.1 µM | [2] 35.7 µM and 41.8 µM | [4] 30.7 µM and 5.71 µM | [6] 30.7 µM and 11.4 µM | [12] 30.7 µM | [7] 4.91 µM and 3.63 µM
inactive: [11]

[Cl-].[Cl-].[Hg+2]
active: [1] 27.2 µM and 6.11 µM | [8] 6.08 µM and 4.33 µM | [3] 60.8 µM and 7.7 µM | [4] 60.8 µM and 5.45 µM | [6] 15.3 µM and 2.43 µM | [7] 43.5 µM

CCCC[N+]1(C)[C@@H]2CC(OC(=O)[C@H](CO)c3ccccc3)C[C@H]1[C@@H]1O[C@@H]12 (some centres undefined)
not listed: [9] | [11] | [12] | [13] | [14]
inactive: all other assays above

CN[C@@H](C)[C@H](O)c1ccccc1
not listed: [1] | [11] | [12]
inactive: all other assays above

NCCc1cc(O)c(O)cc1O
not listed: [10] | [11] | [12] | [13] | [14]
inactive: all other assays above

O=C([O-])c1ccccn1.O=C([O-])c1ccccn1.O=C([O-])c1ccccn1.[Cr+3]
inactive: [1] | [2] | [4] | [9] | [5] | [6] | [7]

Cc1ccc(N)c(C)c1
inactive: [1] | [2] | [3] | [4] | [6] | [7]

CC(C)(C)CC(C)(C)c1ccc(O)cc1
active: [1] 43.3 µM | [10] 6.86 µM and 13.3 µM
inactive: [2] | [3] | [4]
38.9 µM (active) and inactive: [7]

CC1(C)[C@H](C(=O)O[C@H](C#N)c2cccc(Oc3ccccc3)c2)[C@@H]1C=C(Br)Br
inactive: [1] | [8] | [2] | [4] | [6] | [12] | [11] | [7]

CC(Cc1ccccc1)NCc1ccccc1Cl (centres undefined)
active: [5] 26.6 µM
not listed: [3] | [11] | [12] | [13] | [14]
inactive: all other assays above

CC(C)CCCCCCCOC(=O)c1ccccc1C(=O)OCCCCCCCC(C)C
not listed: [13] | [14]
inactive: all other assays above

CCOC(=O)C1OC1(C)c1ccccc1 (centres undefined)
not listed: [8] | [11] | [12] | [13] | [14]
inactive: all other assays above

CN1C[C@H](C(=O)N[C@]2(C)O[C@@]3(O)[C@@H]4CCCN4C(=O)[C@H](Cc4ccccc4)N3C2=O)C=C2c3cccc4[nH]cc(c34)C[C@H]21
inactive: [1] | [4] | [9] | [5] | [6]
active: [8] 24.4 µM and 9.01 µM | [2] 40.1 µM | [7] 24.7 µM and 14.4 µM

O=C(CCl)CCl
active: [7] 21.9 µM
inactive: [1] | [8] | [2] | [3] | [4] | [6] | [10]

CC(C)C1(C)N=C(c2ncccc2C(=O)O)NC1=O (centres undefined)
not listed: [11] | [12] | [13] | [14]
inactive: all other assays above

COP(=O)(OC)OC(Br)C(Cl)(Cl)Br (centres undefined)
active: [7] 43.6 µM
inactive: [1] | [8] | [2] | [3] | [4] | [9] | [5]
